The record followed here is PubChem BioAssay AID504339 (National Center for Advancing Translational Sciences (NCATS), 2011).

Screen size: about 390,000 compounds; about 17,000 (4.4%) were called active. Roughly 8% stayed inconclusive and do not appear here. For the sample, actives were picked, then their nearest neighbours and some compounds at random. Values without a mark were called inactive. Calls come from the whole dose curve; as a rule, active = well fitted inhibition curve with a large enough effect; inconclusive = small, poorly fitted or top-dose-only effect; inactive = no such curve, though single readings can be large or run the other way.
% is set by controls: 0 for no effect and ±100 for the full control effect; potency is the fitted concentration of half-maximal effect.

The assay deals with Lysine-specific demethylase 4A (Homo sapiens) (UniProt O75164). The assay can be described thus: qHTS Assay for Inhibitors of JMJD2A-Tudor Domain. Note: nearly all actives have a fitted effect of over 50% in size. The following applies: AlphaScreen JMJD2A-Tudor / H3K4me3 peptide binding; series mostly up to 114 µM; activity change, negative = inhibition: at the top concentration. (In qHTS, concentration-response curves come from the screen itself.)
Sequence of Lysine-specific demethylase 4A (Homo sapiens) (O75164 whole entry, looked up, the tested form may be a part): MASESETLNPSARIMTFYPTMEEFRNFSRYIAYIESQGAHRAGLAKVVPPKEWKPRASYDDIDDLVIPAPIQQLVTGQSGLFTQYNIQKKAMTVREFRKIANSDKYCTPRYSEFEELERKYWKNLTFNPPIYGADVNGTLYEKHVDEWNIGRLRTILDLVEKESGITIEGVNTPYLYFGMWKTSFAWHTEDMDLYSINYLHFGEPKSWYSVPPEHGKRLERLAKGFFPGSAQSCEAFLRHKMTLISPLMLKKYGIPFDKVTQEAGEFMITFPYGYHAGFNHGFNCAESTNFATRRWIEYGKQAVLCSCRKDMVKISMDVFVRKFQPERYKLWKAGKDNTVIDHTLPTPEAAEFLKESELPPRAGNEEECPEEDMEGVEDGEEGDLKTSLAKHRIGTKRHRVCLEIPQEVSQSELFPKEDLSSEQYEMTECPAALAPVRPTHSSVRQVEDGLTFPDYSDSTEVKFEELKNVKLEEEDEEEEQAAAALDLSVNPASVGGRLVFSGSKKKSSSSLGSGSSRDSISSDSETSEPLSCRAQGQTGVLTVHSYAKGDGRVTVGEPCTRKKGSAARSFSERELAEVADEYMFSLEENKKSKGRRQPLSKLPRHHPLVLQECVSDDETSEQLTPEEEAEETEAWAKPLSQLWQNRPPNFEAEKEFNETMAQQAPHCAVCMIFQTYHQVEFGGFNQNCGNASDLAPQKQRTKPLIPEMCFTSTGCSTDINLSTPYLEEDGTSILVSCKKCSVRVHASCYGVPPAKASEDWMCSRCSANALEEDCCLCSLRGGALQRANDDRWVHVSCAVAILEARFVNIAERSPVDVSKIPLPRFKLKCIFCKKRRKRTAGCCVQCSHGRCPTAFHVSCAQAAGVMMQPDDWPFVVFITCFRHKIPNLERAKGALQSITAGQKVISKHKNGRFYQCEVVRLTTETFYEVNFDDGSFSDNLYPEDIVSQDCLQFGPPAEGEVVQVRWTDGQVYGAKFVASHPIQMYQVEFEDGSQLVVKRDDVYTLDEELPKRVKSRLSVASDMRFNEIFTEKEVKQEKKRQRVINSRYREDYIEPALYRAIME
In the case of `COc1cc(Cl)ccc1Nc1ncc(C(=O)N2CCN(c3ccccc3OC)CC2)c2ccccc12`, the “activity change, negative = inhibition” value was 11.3%.

As to `CC(C)c1ccc(C(=O)NCCCc2ccccc2)cc1`, the “activity change, negative = inhibition” value is 14.9%.

`O=C1CCCCN1CCCC(=O)N1CCCC(Nc2ccc(F)cc2)C1` (stereo not given): the “activity change, negative = inhibition” value is -26.6%.

As to `CCOC(=O)C1CCCCN1Cc1ccc(OC)c(OC)c1OC` (stereo not given), the Potency is 2.24 µM (active).

Regarding `CCOC(=O)c1cc(-c2ccc(OC)c(S(=O)(=O)Nc3ccc(OC)cc3OC)c2)on1`, the “activity change, negative = inhibition” value was -13%.

Take `COc1ccc(CNC(=O)c2ccc3c(c2)nc2n3CCOC2)c(OC)c1`: the “activity change, negative = inhibition” value is -9.74%.

Consider `CCOc1ccccc1NC(=O)Cn1c(=O)n(Cc2ccccc2)c(=O)c2c(C)c(C(=O)N(C)C)sc21`, for which the “activity change, negative = inhibition” value is -12.3%.

On to `Cc1cccc(N2CCN(C(=O)CCn3c(=O)c4cccn4c4cccnc43)CC2C)c1` (stereo not given), for which the “activity change, negative = inhibition” value is -33.3%.

On to `CCCCOc1ccc(CNC(=O)c2ccc3c(c2)N(C)C(=O)C2CCCCN32)cc1` (stereo not given), for which the “activity change, negative = inhibition” value was -30%.

On to `COc1ccc(CNc2nc(-c3ccccc3)nn2C(=O)c2ccccc2OC)cc1`, for which the “activity change, negative = inhibition” value is 10.7%.

Regarding `CN(CC(=O)NCc1ccc(Cl)cc1)S(=O)(=O)c1cccs1`, the Potency was 89.1 µM (active).

With `CSc1ccccc1-c1nnc(NC(=O)c2ccc3c(c2)OCCO3)o1`, the “activity change, negative = inhibition” value is -12%.

With `Cc1ccc2[nH]c(C)c(CCNC(=O)NC3CCCCC3)c2c1`, the “activity change, negative = inhibition” value was -4.56%.

Take `CC(C)N1CCc2c(sc(NC(=O)Cc3ccccc3)c2C#N)C1`: the “activity change, negative = inhibition” value is -12.7%.

`Cc1cccc(N(C)C(=O)CS(=O)(=O)c2cccc3nsnc23)c1`: the “activity change, negative = inhibition” value is -14.8%.

As for `Cc1ccc(C)c(Cn2c(C(=O)O)c(CNCc3cccs3)c3ccccc32)c1`, the “activity change, negative = inhibition” value was -32.7%.

With `Cn1c(=O)c2c(nc(Oc3ccc(C#N)cc3)n2Cc2ccc(Cl)cc2Cl)n(C)c1=O`, the “activity change, negative = inhibition” value was -14.7%.

For `COc1ccc(NC(=O)c2ccc3oc(=O)c(S(=O)(=O)c4ccc(F)cc4)cc3c2)c(OC)c1`, the “activity change, negative = inhibition” value was -6.06%.

Turning to `Oc1ccc2ccccc2c1N=Nc1nccs1`, the Potency was 5.62 µM (active).

Turning to `CCOc1ccccc1CNC(=O)c1cnc2c(-c3ccc(OCC)c(OCC)c3)c(C)nn2c1C`, the “activity change, negative = inhibition” value is -20%.

Turning to `CCN(C(=O)Cn1cnc2sc(C)c(S(=O)(=O)N3CCN(c4ncccn4)CC3)c2c1=O)c1ccccc1F`, the “activity change, negative = inhibition” value was -6.14%.

Consider `CCn1cc(NC(=O)Nc2ccc(OC)c(OC)c2)c(C(N)=O)n1`, for which the “activity change, negative = inhibition” value is -5.88%.

In the case of `COc1cccc(N=C2SC(C(=O)Nc3cccc(Cl)c3)CC(=O)N2C)c1` (stereo not given), the “activity change, negative = inhibition” value was -17%.

In the case of `N#Cc1c(N)sc2c1CCN(C(=O)OCc1ccccc1)C2`, the Potency is 56.2 µM (active).

Consider `COc1ccccc1-c1cc(C(F)(F)F)nc(S(=O)(=O)CCCC(=O)Nc2cc(C)ccc2O)n1`, for which the “activity change, negative = inhibition” value was -24.2%.

Take `Cc1[nH]n(-c2ccc([N+](=O)[O-])cc2)c(=O)c1C=NCCN1CCN(C(=O)c2ccccc2F)CC1`: the “activity change, negative = inhibition” value is -10.6%.

On to `O=C(NCCCNCc1ccccc1)c1ccc(/C=N/O)nc1`, for which the Potency was 7.94 µM (active).

As to `O=C(CCC1N=C2c3ccccc3N=C(SCc3ccccc3F)N2C1=O)NCCc1ccccc1` (stereo not given), the “activity change, negative = inhibition” value is -18%.

Turning to `O=C(O)CSc1ccc(S(=O)(=O)N2CCCC2)cn1`, the “activity change, negative = inhibition” value was -1.35%.

Regarding `CCc1ccccc1NC(=O)c1cnn(-c2ccc(F)cc2)c1C1CCNCC1`, the “activity change, negative = inhibition” value is 5.18%.

In the case of `Cc1ccc2c(=O)c(C(=O)c3ccc(F)cc3)cn(CC(=O)NC3CCCCC3)c2n1`, the “activity change, negative = inhibition” value was -17.2%.

As to `O=C(CNS(=O)(=O)c1cccs1)N1CCN(c2ccccc2Cl)CC1`, the “activity change, negative = inhibition” value was -18.4%.

Take `COc1ccc(Cl)cc1NC(=O)Cn1c(=O)c2ccccc2n2nncc12`: the “activity change, negative = inhibition” value is -26.8%.

`O=S(=O)(NC1CCCCC1)c1ccc(F)c2ccccc12`: the “activity change, negative = inhibition” value is 3.31%.

In the case of `COC(=O)/C=C\C(=O)Nc1cccc([N+](=O)[O-])c1`, the Potency is 17.8 µM (active).

As to `CC(=O)N1CCCc2cc(S(=O)(=O)N3CCC(C(=O)NCc4ccc(F)cc4)CC3)ccc21`, the “activity change, negative = inhibition” value is -10%.

Turning to `O=C(Nc1ccc(OC(F)(F)F)cc1)c1cc2c(=O)n3ccccc3nc2s1`, the “activity change, negative = inhibition” value was -18.1%.

As to `COCCNC(=O)Nc1ccc2nc(-c3ccco3)c(-c3ccco3)nc2c1`, the Potency was 20 µM (active).

As to `CN1C2CCC1CC(NC(=O)c1ccc([N+](=O)[O-])cc1)C2` (stereo not given), the “activity change, negative = inhibition” value is -6.06%.

As for `Cc1ccc(NC(=O)NNC(=O)c2sccc2-n2cccc2)cc1`, the “activity change, negative = inhibition” value was -27%.

With `CCCS(=O)(=O)C(=C1Nc2ccccc2N1)S(=O)(=O)CCC`, the “activity change, negative = inhibition” value is -0.758%.

For `Nn1c(SCC(=O)Nc2nccs2)nnc1-c1ccco1`, the “activity change, negative = inhibition” value is -21.4%.

Turning to `CCCCN(CCCNC(=O)c1cc(Nc2ccccc2OC)nc2ccccc12)c1ccccc1`, the Potency result is “inactive”.

For the compound `O=C(CSc1nccn1Cc1ccc(F)cc1)NCc1ccccc1`, the “activity change, negative = inhibition” value was -8.06%.

For `CCCCOc1ccc(NC(=O)c2cc3c(n(-c4ccc(Cl)cc4)c2=O)CCCC3=O)cc1`, the “activity change, negative = inhibition” value is -21.3%.

Regarding `O=S(=O)(Nc1ccc2nc(-c3cccc(Cl)c3)oc2c1)c1ccccc1`, the “activity change, negative = inhibition” value is -16.6%.

For `COc1ccc(CCN=C2SCC(=O)N2Cc2ccccc2)cc1OC`, the “activity change, negative = inhibition” value was -12.9%.

As to `COc1cc(C(=O)N(Cc2ccc(N(C)C)cc2)C2CCS(=O)(=O)C2)cc(OC)c1OC` (stereo not given), the “activity change, negative = inhibition” value was -6.11% [at 11.4 µM].

For `Clc1ccc(CSc2nncn3c2cc2occc23)cc1`, the Potency was 39.8 µM (active).

Take `Cc1[nH]c(N)nc(=S)c1CCCNc1ccccc1`: the Potency is 50.1 µM (active).
